{
  "source": "PubChem BioAssay (EPA / NIEHS)",
  "note": "“And” between values parts separate entries of the source, which are not always exact repeats. Equal entries are not always repeated. Records with an inconclusive call do not appear. A structure can be active in one record and inactive in another. The source made the active and inactive calls. How the source made its calls: active means hit-call score of the fitted dose curve at least 0.9, where 1 is the maximum; inconclusive means response in the unintended direction; inactive means score below 0.9.",
  "data": [
    {"molecular_target": "human Casein Kinase 2- alpha 2 beta 2 (CK2a2b2), CSNK2A1 (gene 1457) (UniProt P68400)", "sequence (P68400 whole entry, looked up)": "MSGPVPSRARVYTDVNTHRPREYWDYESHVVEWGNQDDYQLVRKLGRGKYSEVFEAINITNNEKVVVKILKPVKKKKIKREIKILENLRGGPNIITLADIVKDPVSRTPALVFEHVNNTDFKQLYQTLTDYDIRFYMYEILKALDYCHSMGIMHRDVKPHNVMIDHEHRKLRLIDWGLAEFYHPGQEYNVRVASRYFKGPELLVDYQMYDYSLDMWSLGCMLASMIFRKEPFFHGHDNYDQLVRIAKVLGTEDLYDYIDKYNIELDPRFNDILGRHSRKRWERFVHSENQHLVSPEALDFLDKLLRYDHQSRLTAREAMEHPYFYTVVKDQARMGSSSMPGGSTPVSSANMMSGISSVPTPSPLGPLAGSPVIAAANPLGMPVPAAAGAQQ", "assay": "NVS_ENZ_hCK2a2b2: NovaScreen (NVS) Enzymatic Assay for human Casein Kinase 2- alpha 2 beta 2 (CK2a2b2) (AID 2283147)", "method": "NVS_ENZ_hCK2a2b2 is a biochemical, single-readout assay that uses extracted gene-proteins in a cell-free assay. Measurements were taken 1 hour after chemical dosing in a 384-well plate.NVS_ENZ_hCK2a2b2 is one of one assay component(s) measured or calculated from the NVS_ENZ_hCK2a2b2 assay. It is designed to make measurements of enzyme activity, a form of enzyme reporter, as detected with fluorescence intensity signals by Fluorescence and electrophoretic mobility shift technology.Data from the assay component NVS_ENZ_hCK2a2b2 was analyzed into 1 assay endpoint. This assay endpoint, NVS_ENZ_hCK2a2b2, was analyzed in the positive analysis fitting direction relative to DMSO as the negative control and baseline of activity. Using a type of enzyme reporter, loss-of-signal activity can be used to understand changes in the enzymatic activity as they relate to the gene CSNK2A1. Furthermore, this assay endpoint can be referred to as a primary readout, because this assay has produced multiple assay endpoints where this one serves a enzymatic activity function. To generalize the intended target to other relatable targets, this assay endpoint is annotated to the kinase intended target family, where the subfamily is serine/threonine kinase.\n(§1) Binding assays used specific radioligands (tritiated, iodinated) with non-radioactive competitive displacement ligands in agonist or antagonist protocols (as indicated) and various reference compounds and inhibitors to titrate specific binding to receptors and transporters. Most enzyme assays (CYPs, kinases, phosphatases, proteases, HDACs) used recombinant protein and specific substrates (fluorescence mostly, some colorimetric and radioactive) and inhibitors, followed by a biochemical separation of substrate and product. All assays for the biochemical HTS were initially run in duplicate at a single concentration (10 uM for CYP450 assays and 25 uM for all others). Assay-chemical combinations meeting a pre-defined threshold (e.g., 30% inhibition and other criteria defined below) were then run in singleton concentration-response format with maximum concentration of 20 uM for CYPs and 50 uM for all others. Each assay was run with positive and negative controls, and concurrent controls on every plate. The follow-up (secondary) screen tested active chemical-pairs in concentration series, as well as a few additional assays not tested in the primary screen, some selected negative inactives, and several cases re-run in the concentration series for confirmatory purposes.", "values": [
      {"smiles": "CCC(C)(NC(=O)c1cc(Cl)c(C)c(Cl)c1)C(=O)CCl", "note": "(stereo unspecified)", "outcome": "inactive"},
      {"smiles": "N#Cc1c(Cl)c(Cl)c(Cl)c(C#N)c1Cl", "AC50": "33.6 µM (active)"},
      {"smiles": "O=C(Nc1ccccc1)Nc1cnns1", "AC50": "10.9 µM (active)"},
      {"smiles": "O=C(O)COc1ccc(Cl)cc1Cl", "AC50": "19.7 µM (active)"},
      {"smiles": "O=C(O)CCCOc1ccc(Cl)cc1Cl", "AC50": "19 µM (active)"}
    ]},
    {"molecular_target": "human Casein Kinase 1-delta (CK1D), CSNK1D (gene 1453) (UniProt P48730)", "sequence (P48730 whole entry, looked up)": "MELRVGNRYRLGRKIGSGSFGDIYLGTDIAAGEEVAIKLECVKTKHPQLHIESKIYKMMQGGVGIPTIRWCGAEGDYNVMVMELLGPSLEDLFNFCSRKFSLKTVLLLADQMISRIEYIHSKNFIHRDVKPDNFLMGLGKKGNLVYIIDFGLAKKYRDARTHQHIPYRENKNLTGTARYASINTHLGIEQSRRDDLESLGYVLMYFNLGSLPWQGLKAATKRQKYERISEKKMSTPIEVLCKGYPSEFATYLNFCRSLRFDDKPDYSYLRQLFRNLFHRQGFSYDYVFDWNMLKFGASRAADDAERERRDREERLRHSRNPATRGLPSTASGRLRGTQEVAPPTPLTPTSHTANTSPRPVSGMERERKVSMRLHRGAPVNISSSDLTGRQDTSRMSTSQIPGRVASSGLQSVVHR", "assay": "NVS_ENZ_hCK1D: NovaScreen (NVS) Enzymatic Assay for human Casein Kinase 1-delta (CK1D) (AID 2283148)", "outline": "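Recombinant human CK1-delta, cell-free; fluorescent substrate with electrophoretic mobility-shift separation of product, read 1 h after dosing. Single 25 uM duplicate screen, then concentration-response up to 50 uM; loss of signal vs DMSO.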", "values": [
      {"smiles": "O=S(=O)(O)C(F)(F)C(F)(F)C(F)(F)C(F)(F)C(F)(F)C(F)(F)C(F)(F)C(F)(F)F", "AC50": "22 µM (active) and 39 µM (active)"},
      {"smiles": "Oc1ccc(Cl)cc1Cc1ccccc1", "AC50": "25.2 µM (active) and 21.9 µM (active)"},
      {"smiles": "CCOc1nc(NC)nc(NC(=O)NS(=O)(=O)c2ccccc2C(=O)OC)n1", "AC50": "18.4 µM (active)"}
    ]},
    {"molecular_target": "human Colony Stimulating Factor 1 Receptor (CSF1R), CSF1R (gene 1436) (UniProt P07333)", "sequence (P07333 whole entry, looked up)": "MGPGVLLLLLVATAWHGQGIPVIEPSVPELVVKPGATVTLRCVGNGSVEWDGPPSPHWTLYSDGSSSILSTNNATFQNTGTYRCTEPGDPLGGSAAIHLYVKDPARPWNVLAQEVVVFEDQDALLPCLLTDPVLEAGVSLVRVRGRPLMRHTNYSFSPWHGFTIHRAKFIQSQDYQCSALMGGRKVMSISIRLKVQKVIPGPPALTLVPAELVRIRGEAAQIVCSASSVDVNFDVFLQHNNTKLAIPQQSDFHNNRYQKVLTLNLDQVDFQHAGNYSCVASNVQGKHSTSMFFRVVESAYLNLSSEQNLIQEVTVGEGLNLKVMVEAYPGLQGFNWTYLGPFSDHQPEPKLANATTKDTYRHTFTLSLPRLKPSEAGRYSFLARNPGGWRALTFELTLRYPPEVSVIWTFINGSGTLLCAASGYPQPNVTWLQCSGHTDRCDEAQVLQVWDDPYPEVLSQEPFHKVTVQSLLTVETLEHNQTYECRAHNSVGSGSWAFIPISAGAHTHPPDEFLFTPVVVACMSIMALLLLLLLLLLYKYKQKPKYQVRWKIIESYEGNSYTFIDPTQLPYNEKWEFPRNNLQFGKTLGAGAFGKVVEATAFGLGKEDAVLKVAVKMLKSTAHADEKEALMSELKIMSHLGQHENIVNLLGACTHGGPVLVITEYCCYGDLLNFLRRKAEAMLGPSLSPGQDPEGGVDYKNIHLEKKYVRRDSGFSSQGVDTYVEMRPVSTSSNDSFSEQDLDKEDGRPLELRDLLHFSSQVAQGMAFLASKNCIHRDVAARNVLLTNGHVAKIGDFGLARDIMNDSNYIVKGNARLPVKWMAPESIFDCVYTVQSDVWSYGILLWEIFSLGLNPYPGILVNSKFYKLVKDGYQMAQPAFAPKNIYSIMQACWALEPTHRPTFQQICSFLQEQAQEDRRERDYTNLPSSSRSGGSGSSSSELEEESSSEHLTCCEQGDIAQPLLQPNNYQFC", "assay": "NVS_ENZ_hCSF1R: NovaScreen (NVS) Enzymatic Assay for human Colony Stimulating Factor 1 Receptor (CSF1R) (AID 2283150)", "outline": "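Cell-free recombinant human CSF1R kinase with fluorescent substrate, product separated by electrophoretic mobility shift; read 1 h after dosing. Primary screen at 25 uM in duplicate, actives then in concentration-response up to 50 uM, relative to DMSO.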", "values": [
      {"smiles": "CC1(C)C(C=C(Cl)Cl)C1C(=O)OC(C#N)c1ccc(F)c(Oc2ccccc2)c1", "note": "(stereo unspecified)", "outcome": "inactive"},
      {"smiles": "O=S(=O)(O)C(F)(F)C(F)(F)C(F)(F)C(F)(F)C(F)(F)C(F)(F)C(F)(F)C(F)(F)F", "AC50": "18.6 µM (active) and 43.9 µM (active)"},
      {"smiles": "CCOC1Oc2ccc(OS(C)(=O)=O)cc2C1(C)C", "note": "(stereo unspecified)", "outcome": "inactive"},
      {"smiles": "Oc1cc(Cl)ccc1Oc1ccc(Cl)cc1Cl", "outcome": "inactive"},
      {"smiles": "CC(C)(C)C(O)C(Oc1ccc(Cl)cc1)n1cncn1", "note": "(stereo unspecified)", "outcome": "inactive"}
    ]},
    {"molecular_target": "human Dual Specificity Protein Phosphatase 3 (DUSP3), DUSP3 (gene 1845) (UniProt P51452)", "sequence (P51452 whole entry, looked up)": "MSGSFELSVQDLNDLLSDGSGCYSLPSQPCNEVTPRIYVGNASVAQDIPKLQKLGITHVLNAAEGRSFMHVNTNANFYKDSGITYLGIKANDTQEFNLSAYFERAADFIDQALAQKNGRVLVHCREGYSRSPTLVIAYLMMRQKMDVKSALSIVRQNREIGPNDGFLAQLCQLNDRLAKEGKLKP", "assay": "NVS_ENZ_hDUSP3: NovaScreen (NVS) Enzymatic Assay for human Dual Specificity Protein Phosphatase 3 (DUSP3) (AID 2283152);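 further: phosphatase activity of recombinant human DUSP3 on a fluorogenic substrate without cells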", "method": "NVS_ENZ_hDUSP3 is a biochemical, single-readout assay that uses extracted gene-proteins in a cell-free assay. Measurements were taken 0 hour after chemical dosing in a 96-well plate.NVS_ENZ_hDUSP3 is one of one assay component(s) measured or calculated from the NVS_ENZ_hDUSP3 assay. It is designed to make measurements of enzyme activity, a form of enzyme reporter, as detected with fluorescence intensity signals by Fluorescence technology.Data from the assay component NVS_ENZ_hDUSP3 was analyzed into 1 assay endpoint. This assay endpoint, NVS_ENZ_hDUSP3, was analyzed in the positive analysis fitting direction relative to DMSO as the negative control and baseline of activity. Using a type of enzyme reporter, loss-of-signal activity can be used to understand changes in the enzymatic activity as they relate to the gene DUSP3. Furthermore, this assay endpoint can be referred to as a primary readout, because this assay has produced multiple assay endpoints where this one serves a enzymatic activity function. To generalize the intended target to other relatable targets, this assay endpoint is annotated to the phosphatase intended target family, where the subfamily is dual-specific phosphatase.\nas §1, with “Assay-chemical combinations meeting a pre-defined threshold (e.g., 30% inhibition and other criteria defined below) were then run in singleton concentration-response format with maximum concentration of 20 uM for CYPs and 50 uM for all others.” left out", "values": [
      {"smiles": "O=S(=O)(O)C(F)(F)C(F)(F)C(F)(F)C(F)(F)C(F)(F)C(F)(F)C(F)(F)C(F)(F)F", "AC50": "35.6 µM (active)", "outcome": "inactive"},
      {"smiles": "CCCN(CCOc1c(Cl)cc(Cl)cc1Cl)C(=O)n1ccnc1", "outcome": "inactive"},
      {"smiles": "N#Cc1c(Cl)c(Cl)c(Cl)c(C#N)c1Cl", "AC50": "17.7 µM (active)"},
      {"smiles": "Oc1ccc(Cl)cc1Cc1ccccc1", "outcome": "inactive"},
      {"smiles": "CC[C@H](C)[C@H]1O[C@]2(C=C[C@@H]1C)C[C@@H]1C[C@@H](C/C=C(\\C)[C@@H](O[C@H]3C[C@H](OC)[C@@H](O[C@H]4C[C@H](OC)[C@@H](O)[C@H](C)O4)[C@H](C)O3)[C@@H](C)/C=C/C=C3\\CO[C@@H]4[C@H](O)C(C)=C[C@@H](C(=O)O1)[C@]34O)O2", "note": "(tested in a mixture with another compound)", "AC50": "2.74 µM (active)"},
      {"smiles": "Oc1cc(Cl)ccc1Oc1ccc(Cl)cc1Cl", "outcome": "inactive"},
      {"smiles": "O=C(O)C(F)(F)C(F)(F)C(F)(F)C(F)(F)C(F)(F)C(F)(F)C(F)(F)F", "outcome": "inactive"}
    ]}
  ]
}
